# Measurements reported in paper PMC7862700, “An all-to-all approach to the identification of sequence-specific readers for epigenetic DNA modifications on cytosine”.
# Tests used:
# Test in all cases: DAPPL (digital affinity profiling via proximity ligation, sequencing); 10 mM Tris-HCl pH 7.5, 50 mM NaCl, 1 mM DTT, 4% glycerol, room temperature, 30 min; GST-TFs on glutathione beads, 16-mer random dsDNA library, 0.1% formaldehyde crosslink after washing; high values mean tight binding
# [1] = target: T1, FLI1 (Homo sapiens, UniProt Q01543 1-452); details: protein: recombinant; tags: N-terminal GST; dsDNA, one strand shown
# T1 sequence: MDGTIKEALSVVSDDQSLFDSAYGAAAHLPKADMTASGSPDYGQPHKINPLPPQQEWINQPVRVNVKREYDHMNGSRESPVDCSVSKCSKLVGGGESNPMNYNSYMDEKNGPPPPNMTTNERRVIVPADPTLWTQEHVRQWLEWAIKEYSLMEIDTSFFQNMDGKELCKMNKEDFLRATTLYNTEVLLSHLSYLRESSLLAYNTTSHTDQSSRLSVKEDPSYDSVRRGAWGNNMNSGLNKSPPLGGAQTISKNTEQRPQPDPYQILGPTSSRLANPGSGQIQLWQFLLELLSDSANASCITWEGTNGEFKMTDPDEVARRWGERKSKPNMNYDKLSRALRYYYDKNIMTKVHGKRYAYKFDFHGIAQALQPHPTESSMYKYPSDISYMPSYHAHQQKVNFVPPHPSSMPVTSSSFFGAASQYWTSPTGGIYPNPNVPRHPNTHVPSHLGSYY
# In short: (§1)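 In yeast, human transcription factors were expressed with a GST fusion, then pulled down on glutathione beads and given DNA barcodes. Pooled with a tag-only sample, they were exposed to 200 nmole of a 16-mer random double-stranded DNA library (Tris/NaCl/DTT/glycerol buffer, room temperature, 30 min), washed, crosslinked with 0.1% formaldehyde, proximity-ligated using BsaI/T4 ligase for 1 h at 37 °C, PCR-amplified and read on an Illumina NextSeq500. Each hexamer's frequency of reads for a factor, divided by the matching frequency for the tag-only sample, gives the binding signal.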
# [2] = target: T2, ELK1 (Homo sapiens, UniProt P19419 1-428); details: protein: recombinant; tags: N-terminal GST; dsDNA, one strand shown
# T2 sequence: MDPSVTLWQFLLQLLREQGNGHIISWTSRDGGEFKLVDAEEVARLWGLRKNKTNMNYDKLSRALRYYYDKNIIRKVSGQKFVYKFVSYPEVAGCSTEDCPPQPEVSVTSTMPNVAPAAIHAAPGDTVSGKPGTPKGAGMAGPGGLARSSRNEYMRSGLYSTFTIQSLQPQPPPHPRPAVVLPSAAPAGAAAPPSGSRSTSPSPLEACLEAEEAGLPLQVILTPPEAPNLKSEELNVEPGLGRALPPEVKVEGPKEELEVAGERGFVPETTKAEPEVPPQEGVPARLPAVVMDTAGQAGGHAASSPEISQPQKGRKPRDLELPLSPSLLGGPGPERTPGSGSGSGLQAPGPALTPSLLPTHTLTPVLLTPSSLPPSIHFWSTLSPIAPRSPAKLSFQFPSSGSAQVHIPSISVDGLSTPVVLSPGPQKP
# In short: as §1
# [3] = target: T3, GABPA (Homo sapiens, UniProt Q06546 1-454); details: protein: recombinant; tags: N-terminal GST; dsDNA, one strand shown
# T3 sequence: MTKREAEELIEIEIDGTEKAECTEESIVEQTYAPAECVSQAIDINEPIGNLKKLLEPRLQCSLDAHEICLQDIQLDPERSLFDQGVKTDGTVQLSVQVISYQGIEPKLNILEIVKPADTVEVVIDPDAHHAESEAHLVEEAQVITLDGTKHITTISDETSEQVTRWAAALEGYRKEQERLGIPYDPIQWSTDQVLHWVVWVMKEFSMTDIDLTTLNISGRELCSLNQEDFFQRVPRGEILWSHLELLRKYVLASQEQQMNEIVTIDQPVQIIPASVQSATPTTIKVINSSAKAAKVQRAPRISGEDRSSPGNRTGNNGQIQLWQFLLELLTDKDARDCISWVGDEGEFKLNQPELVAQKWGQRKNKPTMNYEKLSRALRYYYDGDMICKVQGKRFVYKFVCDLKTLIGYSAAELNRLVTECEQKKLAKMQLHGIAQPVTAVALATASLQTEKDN
# In short: as §1
# [4] = target: T4, ERG (Homo sapiens, UniProt P11308 1-479); details: protein: recombinant; tags: N-terminal GST; dsDNA, one strand shown
# T4 sequence: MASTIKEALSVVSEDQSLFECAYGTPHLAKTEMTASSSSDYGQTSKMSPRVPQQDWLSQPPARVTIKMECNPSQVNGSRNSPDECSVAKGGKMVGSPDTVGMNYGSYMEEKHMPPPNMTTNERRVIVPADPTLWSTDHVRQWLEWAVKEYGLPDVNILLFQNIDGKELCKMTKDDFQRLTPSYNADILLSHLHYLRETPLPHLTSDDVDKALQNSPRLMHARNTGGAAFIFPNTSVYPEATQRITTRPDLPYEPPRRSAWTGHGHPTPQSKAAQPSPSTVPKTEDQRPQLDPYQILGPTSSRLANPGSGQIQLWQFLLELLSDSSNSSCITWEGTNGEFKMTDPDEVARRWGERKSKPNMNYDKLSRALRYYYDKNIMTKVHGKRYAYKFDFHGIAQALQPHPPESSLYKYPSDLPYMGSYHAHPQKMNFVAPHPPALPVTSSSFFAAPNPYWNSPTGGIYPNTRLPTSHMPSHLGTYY
# In short: as §1
# [5] = target: ELF1 (Homo sapiens, UniProt P32519 1-619); details: protein: recombinant; tags: N-terminal GST; dsDNA, one strand shown
# In short: as §1
# [6] = target: T5, EHF (Homo sapiens, UniProt Q9NZC4 1-300); details: protein: recombinant; tags: N-terminal GST; dsDNA, one strand shown
# T5 sequence: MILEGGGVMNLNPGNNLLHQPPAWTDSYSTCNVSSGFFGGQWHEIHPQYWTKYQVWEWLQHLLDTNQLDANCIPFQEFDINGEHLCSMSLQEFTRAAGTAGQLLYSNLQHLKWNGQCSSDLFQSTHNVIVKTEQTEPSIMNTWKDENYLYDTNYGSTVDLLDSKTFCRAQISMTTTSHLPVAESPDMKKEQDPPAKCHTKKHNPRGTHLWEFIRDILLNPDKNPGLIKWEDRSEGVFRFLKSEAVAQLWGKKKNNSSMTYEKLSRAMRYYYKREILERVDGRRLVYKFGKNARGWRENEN
# In short: as §1
# [7] = target: SPI1 (Homo sapiens, UniProt P17947 1-270); details: protein: recombinant; tags: N-terminal GST; dsDNA, one strand shown
# In short: as §1
# [8] = target: SPIB (Homo sapiens, UniProt Q01892 1-262); details: protein: recombinant; tags: N-terminal GST; dsDNA, one strand shown
# In short: as §1
# [9] = target: T6, ELK3 (Homo sapiens, UniProt P41970 1-407); details: protein: recombinant; tags: N-terminal GST; dsDNA, one strand shown
# T6 sequence: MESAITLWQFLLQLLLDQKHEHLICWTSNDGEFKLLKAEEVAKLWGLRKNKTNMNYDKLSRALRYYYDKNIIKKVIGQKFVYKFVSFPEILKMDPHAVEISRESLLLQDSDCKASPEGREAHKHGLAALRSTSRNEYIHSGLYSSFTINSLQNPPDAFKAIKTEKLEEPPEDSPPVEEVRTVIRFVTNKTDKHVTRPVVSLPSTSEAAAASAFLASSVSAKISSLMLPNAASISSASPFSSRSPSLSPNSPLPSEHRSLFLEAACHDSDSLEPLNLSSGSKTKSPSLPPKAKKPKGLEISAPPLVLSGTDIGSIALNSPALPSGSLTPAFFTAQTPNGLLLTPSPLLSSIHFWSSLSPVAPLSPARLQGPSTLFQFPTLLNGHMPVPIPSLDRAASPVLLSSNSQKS
# In short: as §1
# [10] = target: T7, FEV (Homo sapiens, UniProt Q99581 1-238); details: protein: recombinant; tags: N-terminal GST; dsDNA, one strand shown
# T7 sequence: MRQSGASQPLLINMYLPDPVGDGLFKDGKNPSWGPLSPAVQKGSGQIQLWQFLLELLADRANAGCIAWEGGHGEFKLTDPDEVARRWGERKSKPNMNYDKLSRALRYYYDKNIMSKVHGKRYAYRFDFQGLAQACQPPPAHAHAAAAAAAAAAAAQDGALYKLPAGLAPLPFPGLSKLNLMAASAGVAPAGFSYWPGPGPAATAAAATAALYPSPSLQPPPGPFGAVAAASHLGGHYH
# In short: as §1
# [11] = target: ETV5 (Homo sapiens, UniProt P41161 1-510); details: protein: recombinant; tags: N-terminal GST; dsDNA, one strand shown
# In short: as §1
# [12] = target: HSF1 (Homo sapiens, UniProt Q00613 1-529); details: protein: recombinant; tags: N-terminal GST; chain copies: 3; dsDNA, one strand shown
# In short: as §1
# [13] = target: T8, SPIC (Homo sapiens, UniProt Q8N5J4 1-248); details: protein: recombinant; tags: N-terminal GST; dsDNA, one strand shown
# T8 sequence: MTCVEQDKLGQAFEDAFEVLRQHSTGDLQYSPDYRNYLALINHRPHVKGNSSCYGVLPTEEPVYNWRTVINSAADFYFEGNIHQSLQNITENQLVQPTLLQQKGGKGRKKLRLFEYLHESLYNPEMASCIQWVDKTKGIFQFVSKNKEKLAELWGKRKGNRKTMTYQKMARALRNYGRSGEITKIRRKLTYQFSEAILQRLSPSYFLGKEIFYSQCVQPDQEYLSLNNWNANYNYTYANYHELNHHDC
# In short: as §1
# [14] = target: ELF4 (Homo sapiens, UniProt Q99607 1-663); details: protein: recombinant; tags: N-terminal GST; dsDNA, one strand shown
# In short: as §1
# [15] = target: T9, ELK4 (Homo sapiens, UniProt P28324-2 1-405); details: protein: recombinant; tags: N-terminal GST; dsDNA, one strand shown
# T9 sequence: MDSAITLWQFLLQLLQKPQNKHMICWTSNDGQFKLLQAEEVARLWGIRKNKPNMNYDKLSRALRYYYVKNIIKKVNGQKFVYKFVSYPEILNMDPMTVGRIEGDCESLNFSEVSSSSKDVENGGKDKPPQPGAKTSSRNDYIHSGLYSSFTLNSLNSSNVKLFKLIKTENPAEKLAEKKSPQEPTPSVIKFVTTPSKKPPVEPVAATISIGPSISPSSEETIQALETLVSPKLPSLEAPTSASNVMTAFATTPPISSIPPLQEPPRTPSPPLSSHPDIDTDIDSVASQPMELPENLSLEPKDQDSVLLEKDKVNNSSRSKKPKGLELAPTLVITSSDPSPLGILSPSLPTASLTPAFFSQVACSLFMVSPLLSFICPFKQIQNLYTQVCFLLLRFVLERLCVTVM
# In short: as §1
# [16] = target: T10, ETV2 (Homo sapiens, UniProt O00321 1-342); details: protein: recombinant; tags: N-terminal GST; dsDNA, one strand shown
# T10 sequence: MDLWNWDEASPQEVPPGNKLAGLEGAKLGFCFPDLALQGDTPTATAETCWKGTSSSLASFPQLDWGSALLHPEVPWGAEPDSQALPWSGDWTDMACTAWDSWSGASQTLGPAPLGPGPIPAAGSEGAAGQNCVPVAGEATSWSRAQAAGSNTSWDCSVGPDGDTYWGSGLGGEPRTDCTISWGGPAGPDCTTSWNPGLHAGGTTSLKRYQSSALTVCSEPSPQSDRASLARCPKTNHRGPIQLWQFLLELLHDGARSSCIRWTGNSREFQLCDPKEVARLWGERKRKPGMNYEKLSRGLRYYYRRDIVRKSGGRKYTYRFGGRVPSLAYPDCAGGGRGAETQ
# In short: as §1
# [17] = target: T11, ELF3 (Homo sapiens, UniProt P78545 1-371); details: protein: recombinant; tags: N-terminal GST; dsDNA, one strand shown
# T11 sequence: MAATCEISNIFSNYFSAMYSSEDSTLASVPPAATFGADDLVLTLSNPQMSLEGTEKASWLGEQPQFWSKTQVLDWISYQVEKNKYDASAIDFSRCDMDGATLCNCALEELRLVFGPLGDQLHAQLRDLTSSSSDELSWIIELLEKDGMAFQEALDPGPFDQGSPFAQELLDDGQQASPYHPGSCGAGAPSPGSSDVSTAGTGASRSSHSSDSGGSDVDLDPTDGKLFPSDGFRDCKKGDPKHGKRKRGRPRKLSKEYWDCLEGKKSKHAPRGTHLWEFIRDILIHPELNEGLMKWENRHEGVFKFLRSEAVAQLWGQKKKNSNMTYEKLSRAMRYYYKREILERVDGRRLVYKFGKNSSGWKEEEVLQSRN
# In short: as §1
# [18] = target: CRX (Homo sapiens, UniProt O43186 1-299); details: protein: recombinant; tags: N-terminal GST; dsDNA, one strand shown
# In short: as §1
# [19] = target: ETV1 (Homo sapiens, UniProt P50549 1-477); details: protein: recombinant; tags: N-terminal GST; dsDNA, one strand shown
# In short: as §1
# HSF1, sequence (Q00613 whole entry): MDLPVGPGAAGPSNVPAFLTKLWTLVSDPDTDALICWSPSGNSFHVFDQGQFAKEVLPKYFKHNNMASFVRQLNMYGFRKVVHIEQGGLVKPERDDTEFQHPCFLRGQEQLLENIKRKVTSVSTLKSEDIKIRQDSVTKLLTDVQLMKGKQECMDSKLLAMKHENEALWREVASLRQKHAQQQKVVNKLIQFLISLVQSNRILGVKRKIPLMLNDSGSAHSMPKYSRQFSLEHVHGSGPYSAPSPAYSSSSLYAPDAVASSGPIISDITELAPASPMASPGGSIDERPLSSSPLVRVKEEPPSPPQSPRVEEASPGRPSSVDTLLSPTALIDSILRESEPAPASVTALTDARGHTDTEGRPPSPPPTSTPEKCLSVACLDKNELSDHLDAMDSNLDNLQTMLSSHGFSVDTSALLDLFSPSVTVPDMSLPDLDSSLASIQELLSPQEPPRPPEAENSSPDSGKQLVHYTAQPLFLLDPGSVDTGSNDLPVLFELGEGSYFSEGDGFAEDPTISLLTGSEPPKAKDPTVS
# ETV5, sequence (P41161 whole entry): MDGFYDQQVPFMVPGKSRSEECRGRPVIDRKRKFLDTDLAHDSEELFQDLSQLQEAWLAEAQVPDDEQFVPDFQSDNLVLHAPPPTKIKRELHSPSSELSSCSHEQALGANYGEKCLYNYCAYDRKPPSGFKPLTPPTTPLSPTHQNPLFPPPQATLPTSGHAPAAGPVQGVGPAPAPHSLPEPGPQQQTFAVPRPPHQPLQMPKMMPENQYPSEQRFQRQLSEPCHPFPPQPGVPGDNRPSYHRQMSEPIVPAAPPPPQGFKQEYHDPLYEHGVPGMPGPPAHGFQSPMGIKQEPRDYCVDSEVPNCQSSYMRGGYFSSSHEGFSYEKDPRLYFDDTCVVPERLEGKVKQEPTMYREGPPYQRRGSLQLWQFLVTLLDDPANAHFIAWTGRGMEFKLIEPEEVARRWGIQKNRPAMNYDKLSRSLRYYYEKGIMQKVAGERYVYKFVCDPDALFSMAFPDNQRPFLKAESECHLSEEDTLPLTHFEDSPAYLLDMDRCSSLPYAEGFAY
# CRX, sequence (O43186 whole entry): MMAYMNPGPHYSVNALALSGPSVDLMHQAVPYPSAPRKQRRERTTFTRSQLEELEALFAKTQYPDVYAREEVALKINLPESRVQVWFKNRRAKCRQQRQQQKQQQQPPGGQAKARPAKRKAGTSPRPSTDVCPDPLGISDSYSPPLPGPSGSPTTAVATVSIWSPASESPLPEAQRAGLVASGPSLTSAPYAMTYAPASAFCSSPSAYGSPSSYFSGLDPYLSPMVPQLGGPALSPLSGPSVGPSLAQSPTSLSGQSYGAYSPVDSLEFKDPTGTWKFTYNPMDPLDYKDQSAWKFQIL
# SPIB, sequence (Q01892 whole entry): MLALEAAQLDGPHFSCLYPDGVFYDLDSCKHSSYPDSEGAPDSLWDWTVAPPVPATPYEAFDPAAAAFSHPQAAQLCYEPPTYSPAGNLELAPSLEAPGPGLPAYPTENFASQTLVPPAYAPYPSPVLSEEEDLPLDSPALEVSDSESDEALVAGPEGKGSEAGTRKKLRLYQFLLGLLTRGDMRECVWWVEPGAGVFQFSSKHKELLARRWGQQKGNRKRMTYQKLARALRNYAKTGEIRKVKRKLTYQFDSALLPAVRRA
# ETV1, sequence (P50549 whole entry): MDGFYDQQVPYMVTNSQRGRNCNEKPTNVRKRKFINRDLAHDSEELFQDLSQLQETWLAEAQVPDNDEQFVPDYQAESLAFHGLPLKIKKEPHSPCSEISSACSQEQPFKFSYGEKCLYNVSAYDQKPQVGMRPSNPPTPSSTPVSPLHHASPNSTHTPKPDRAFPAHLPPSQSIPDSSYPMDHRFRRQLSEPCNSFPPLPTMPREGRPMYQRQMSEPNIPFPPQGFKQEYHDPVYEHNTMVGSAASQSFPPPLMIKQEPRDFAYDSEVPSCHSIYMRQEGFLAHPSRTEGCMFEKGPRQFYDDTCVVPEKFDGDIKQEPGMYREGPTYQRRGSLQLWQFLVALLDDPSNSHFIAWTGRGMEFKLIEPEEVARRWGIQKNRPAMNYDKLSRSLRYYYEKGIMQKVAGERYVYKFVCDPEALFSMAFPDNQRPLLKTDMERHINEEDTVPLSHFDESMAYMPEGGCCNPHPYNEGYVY
# ELF1, sequence (P32519 whole entry): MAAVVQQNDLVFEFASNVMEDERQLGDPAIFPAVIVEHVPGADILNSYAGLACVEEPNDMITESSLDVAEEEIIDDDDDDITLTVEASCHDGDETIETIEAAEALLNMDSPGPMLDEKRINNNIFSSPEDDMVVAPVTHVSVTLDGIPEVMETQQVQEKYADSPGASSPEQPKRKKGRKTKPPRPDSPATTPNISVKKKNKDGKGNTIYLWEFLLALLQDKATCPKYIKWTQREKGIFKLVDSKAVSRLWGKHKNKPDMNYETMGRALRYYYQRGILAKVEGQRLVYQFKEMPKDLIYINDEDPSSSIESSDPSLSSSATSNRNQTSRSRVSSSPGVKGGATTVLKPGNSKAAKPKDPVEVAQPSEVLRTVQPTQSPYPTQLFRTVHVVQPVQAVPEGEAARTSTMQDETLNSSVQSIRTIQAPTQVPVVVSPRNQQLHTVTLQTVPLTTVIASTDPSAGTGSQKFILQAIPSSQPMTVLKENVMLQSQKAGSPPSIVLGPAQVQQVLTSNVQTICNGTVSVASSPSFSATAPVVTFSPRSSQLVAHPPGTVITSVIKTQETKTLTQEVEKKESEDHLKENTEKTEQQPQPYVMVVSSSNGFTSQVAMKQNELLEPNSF
# ELF4, sequence (Q99607 whole entry): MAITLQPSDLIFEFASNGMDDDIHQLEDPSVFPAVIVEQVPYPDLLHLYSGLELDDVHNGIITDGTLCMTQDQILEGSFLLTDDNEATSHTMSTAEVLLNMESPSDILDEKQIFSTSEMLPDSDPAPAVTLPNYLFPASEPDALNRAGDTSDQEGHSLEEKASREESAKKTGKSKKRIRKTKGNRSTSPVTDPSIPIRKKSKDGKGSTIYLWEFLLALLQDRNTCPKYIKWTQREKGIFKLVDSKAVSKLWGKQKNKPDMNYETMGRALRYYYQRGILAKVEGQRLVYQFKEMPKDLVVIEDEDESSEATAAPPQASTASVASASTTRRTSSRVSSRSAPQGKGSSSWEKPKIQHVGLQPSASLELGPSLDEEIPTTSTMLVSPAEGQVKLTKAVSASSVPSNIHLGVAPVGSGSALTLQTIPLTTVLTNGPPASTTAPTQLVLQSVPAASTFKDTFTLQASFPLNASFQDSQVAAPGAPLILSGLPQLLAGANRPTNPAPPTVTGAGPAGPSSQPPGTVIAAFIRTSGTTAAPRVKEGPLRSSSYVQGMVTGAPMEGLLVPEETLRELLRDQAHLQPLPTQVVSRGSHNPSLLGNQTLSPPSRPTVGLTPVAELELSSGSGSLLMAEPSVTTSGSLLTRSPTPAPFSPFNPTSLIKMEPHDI
sequence,measurement,setting,value
TACTTG,binding signal,[1],"1.39 fold enrichment (6-mer frequency, TF over GST control)"
same,binding signal,[2],"1.39 fold enrichment (6-mer frequency, TF over GST control)"
same,binding signal,[3],"1.34 fold enrichment (6-mer frequency, TF over GST control)"
same,binding signal,[4],"1.18 fold enrichment (6-mer frequency, TF over GST control)"
same,binding signal,[5],"1.32 fold enrichment (6-mer frequency, TF over GST control)"
same,binding signal,[6],"1.32 fold enrichment (6-mer frequency, TF over GST control)"
same,binding signal,[7],"1.27 fold enrichment (6-mer frequency, TF over GST control)"
same,binding signal,[8],"1.44 fold enrichment (6-mer frequency, TF over GST control)"
same,binding signal,[9],"1.35 fold enrichment (6-mer frequency, TF over GST control)"
same,binding signal,[10],"1.22 fold enrichment (6-mer frequency, TF over GST control)"
same,binding signal,[11],"1.26 fold enrichment (6-mer frequency, TF over GST control)"
same,binding signal,[12],"1.26 fold enrichment (6-mer frequency, TF over GST control)"
same,binding signal,[13],"1.35 fold enrichment (6-mer frequency, TF over GST control)"
same,binding signal,[14],"1.39 fold enrichment (6-mer frequency, TF over GST control)"
same,binding signal,[15],"1.38 fold enrichment (6-mer frequency, TF over GST control)"
same,binding signal,[16],"1.46 fold enrichment (6-mer frequency, TF over GST control)"
same,binding signal,[17],"1.54 fold enrichment (6-mer frequency, TF over GST control)"
same,binding signal,[18],"1.5 fold enrichment (6-mer frequency, TF over GST control)"
same,binding signal,[19],"1.54 fold enrichment (6-mer frequency, TF over GST control)"
